Holding throughout (experiment): BK channel mutant inhibitors and activators – cell-based, U2OS BacMam, thallium flux, beta subunits, selectivity assay, profiling panel (AID 1259406);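 also: initial slope of Thallos dye fluorescence rise after thallium is added; log ratio against the mean of 0.3% DMSO vehicle wells on the same plate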
In assay [1] the test system is F380Y/beta2Delta. The conditions noted are these: U2OS BacMam BK variants, at 30 µM.
The subject of assay [2] is F380Y/beta4. The conditions noted are these: U2OS BacMam BK variants, at 30 µM.
Assay [3] concerns the target Calcium-activated potassium channel subunit alpha-1 (Homo sapiens) + Leucine-rich repeat-containing protein 26 (Homo sapiens) (UniProt Q12791+Q2I0M4). The conditions noted are these: U2OS BacMam BK variants, F380Y/Slo1WT/gamma1, at 30 µM.
The test system of assay [4] is R275C. The settings on record: U2OS BacMam BK variants, at 30 µM.
For assay [5], the system named is R275C/beta1. The conditions noted are these: U2OS BacMam BK variants, at 30 µM.
In assay [6] the test system is R275C/beta2Delta. The conditions noted are these: U2OS BacMam BK variants, at 30 µM.
The test system of assay [7] is R275C/beta4. The conditions noted are these: U2OS BacMam BK variants, at 30 µM.
Assay [8] has as its system R275C/Slo1WT/beta2. The settings on record: U2OS BacMam BK variants, at 30 µM.

The structures appear in SMILES notation. Unmarked numbers belong to inactive results. Activity calls are given as the source filed them.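 The calls were made as follows: active = thallium flux through the channel raised or lowered by more than 3 SD from vehicle-only wells, actives on both sides; inactive = the rest.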

Calcium-activated potassium channel subunit alpha-1 (Homo sapiens) + Leucine-rich repeat-containing protein 26 (Homo sapiens), sequence (Q2I0M4 whole entry, looked up, one chain of several): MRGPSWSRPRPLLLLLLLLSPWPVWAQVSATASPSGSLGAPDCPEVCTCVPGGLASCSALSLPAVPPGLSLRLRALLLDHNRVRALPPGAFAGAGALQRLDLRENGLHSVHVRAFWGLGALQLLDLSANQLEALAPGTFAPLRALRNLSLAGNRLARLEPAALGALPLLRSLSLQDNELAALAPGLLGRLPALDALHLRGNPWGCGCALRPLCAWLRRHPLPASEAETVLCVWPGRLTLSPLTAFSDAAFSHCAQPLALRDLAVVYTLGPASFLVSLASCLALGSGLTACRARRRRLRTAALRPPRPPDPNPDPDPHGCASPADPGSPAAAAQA

As to `O=C1CCc2ccc(OCCCCN3CCN(c4cccc(Cl)c4Cl)CC3)cc2N1`, the log fold change Tl+ flux is -0.00576 in assay [1]; 0.0383 in assay [2]; -0.0185 in assay [3]; -0.0555 in assay [4]; 0.056 in assay [5]; 0.0181 in assay [6]. In addition, the log fold change Tl+ flux is 0.0353 in assay [7] and 0.0373 in assay [8].
Take `CC[N+](C)(CC)CCOC(=O)C(O)(c1ccccc1)C1CCCCC1` (stereo not given): the log fold change Tl+ flux is -0.0141 in assay [1]; -0.0257 in assay [2]; 0.0349 in assay [3]; -0.0159 in assay [4]; -0.00643 in assay [5]; 0.0312 in assay [6]. The log fold change Tl+ flux in assay [7] was 0.0157; in assay [8], 0.0812 (active).
Turning to `O=C(CCNNC(=O)c1ccncc1)NCc1ccccc1`, the log fold change Tl+ flux in assay [1] was -0.0162; in assay [2], 0.0308; in assay [3], 0.00963; in assay [4], -0.0947; in assay [5], -0.0338; in assay [6], 0.038. Moreover, the log fold change Tl+ flux is 0.0195 in assay [7] and 0.0406 in assay [8].
For `CC(N)C12CC3CC(CC(C3)C1)C2` (stereo not given), the log fold change Tl+ flux in assay [1] was 0.0577; in assay [2], 0.0485; in assay [3] it was 0.0164; in assay [4], 0.0361; in assay [5] it was -0.0211; in assay [6], 0.0568. Further, the log fold change Tl+ flux was 0.04 in assay [7] and 0.0291 in assay [8].
On to `Brc1c(NC2=NCCN2)ccc2nccnc12`, for which the log fold change Tl+ flux is -0.06 in assay [1]; -0.0578 in assay [2]; -0.0163 in assay [3]; -0.0123 in assay [4]; 0.0524 in assay [5]; -0.0061 in assay [6]. For the same compound, the log fold change Tl+ flux in assay [7] was 0.0292; in assay [8], 0.0556.
In the case of `CC(=O)Oc1ccccc1C(=O)Nc1ncc([N+](=O)[O-])s1`, the log fold change Tl+ flux in assay [1] was -0.0604; in assay [2], -0.0482; in assay [3], 0.139 (active); in assay [4], -0.00393; in assay [5], 0.0452; in assay [6] it was 0.237 (active). For the same compound, the log fold change Tl+ flux in assay [7] was 0.0513; in assay [8] it was 0.00625.
As for `COCc1c(C(C)C)nc(C(C)C)c(/C=C/[C@@H](O)C[C@@H](O)CC(=O)O)c1-c1ccc(F)cc1`, the log fold change Tl+ flux in assay [1] was 0.143 (active); in assay [2], 0.268 (active); in assay [3], 0.103 (active); in assay [4], 0.0107; in assay [5], 0.391 (active); in assay [6], 0.192 (active). The log fold change Tl+ flux was 0.207 (active) in assay [7] and 0.0728 in assay [8].
Regarding `CCN1CC(CCN2CCOCC2)C(c2ccccc2)(c2ccccc2)C1=O` (stereo not given), the log fold change Tl+ flux in assay [1] is -0.000818; in assay [2], 0.03; in assay [3] it was -0.0552; in assay [4] it was -0.0141; in assay [5], -0.00917; in assay [6], 0.0055. In addition, the log fold change Tl+ flux in assay [7] was 0.000738; in assay [8], -0.0334.
With `CCN(CC)CC1CCCCN1CC(=O)N1c2ccccc2C(=O)Nc2cccnc21` (stereo not given), the log fold change Tl+ flux is 0.0497 in assay [1]; -0.01 in assay [2]; 0.0283 in assay [3]; -0.0778 in assay [4]; 0.0108 in assay [5]; 0.0199 in assay [6]. For the same compound, the values for the log fold change Tl+ flux in assay [7] and in assay [8] were 0.0303 and 0.0393, respectively.
Take `O=C1c2cccc3c2[C@H](CCC3)CN1[C@@H]1CN2CCC1CC2`: the log fold change Tl+ flux in assay [1] was 0.0262; in assay [2] it was 0.0479; in assay [3] it was 0.0044; in assay [4], -0.0177; in assay [5], -0.00783; in assay [6], 0.00552. Besides, the log fold change Tl+ flux in assay [7] was -0.0169; in assay [8], -0.0269.
In the case of `COC1=C(OC)C(=O)C(CCCCCCCCCCO)=C(C)C1=O`, the log fold change Tl+ flux in assay [1] was -0.557 (active); in assay [2] it was -0.388 (active); in assay [3] it was -0.413 (active); in assay [4] it was -0.199 (active); in assay [5], -0.0599; in assay [6], -0.151 (active). Also, the values for the log fold change Tl+ flux in assay [7] and in assay [8] were -0.0932 (active) and -0.0534, respectively.
Turning to `COc1cc2nc(N3CCN(C(=O)C4CCCO4)CC3)nc(N)c2cc1OC` (stereo not given), the log fold change Tl+ flux was -0.00319 in assay [1]; 0.00186 in assay [2]; -0.0172 in assay [3]; 0.0113 in assay [4]; -0.0224 in assay [5]; -0.0771 in assay [6]. The log fold change Tl+ flux is -0.0968 in assay [7] and -0.0619 in assay [8].
As for `COc1ccc(C2CNC(=O)C2)cc1OC1CCCC1` (stereo not given), the log fold change Tl+ flux in assay [1] is -0.0248; in assay [2] it was -0.115 (active); in assay [3], -0.000443; in assay [4] it was 0.0314; in assay [5], 0.031; in assay [6], -0.00816. The figures for the log fold change Tl+ flux in assay [7] and in assay [8] were 0.0303 and 0.00671, respectively.
For the compound `Nc1nnc(-c2cccc(Cl)c2Cl)c(N)n1`, the log fold change Tl+ flux in assay [1] was -0.0167; in assay [2], -0.0171; in assay [3], 0.000443; in assay [4] it was 0.00303; in assay [5], 0.00854; in assay [6], 0.0465. The log fold change Tl+ flux was -0.0247 in assay [7] and -0.000749 in assay [8].
On to `COc1cc2c(cc1OC)C(=O)C(CC1CCN(Cc3ccccc3)CC1)C2` (stereo not given), for which the log fold change Tl+ flux in assay [1] is 0.0718; in assay [2] it was 0.0262; in assay [3] it was -0.0241; in assay [4], -0.0742; in assay [5] it was 0.0129; in assay [6], -0.0194. Further, the log fold change Tl+ flux in assay [7] was 0.00155; in assay [8] it was 0.0243.
